PubChem BioAssay (NCI)
Compounds without any hit were thinned out: in the full panel of roughly 79,000, 15% have a hit. Unmarked numbers belong to inactive results. Activity calls are given as the source filed them. Rule as the data show it: active = growth inhibition above about 70%; inactive = the rest.

Key:
[1] = NCI Yeast Anticancer Drug Screen. Data for the rad50 strain (AID 155);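 also: 0% = growth of vehicle-only cultures of the same strain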; conditions: S. cerevisiae rad50 strain growth inhibition, active compounds read high
In short: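 Inhibition values express reduced yeast growth in compound-treated cultures relative to vehicle-treated controls.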

[2] = NCI Yeast Anticancer Drug Screen. Data for the mec2-1 strain (AID 157); conditions: S. cerevisiae mec2-1 strain, active compounds read high
In short: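 Growth inhibition is read against vehicle-treated controls after compound exposure of the mec2-1 yeast strain, which is defective in DNA damage repair or cell cycle control.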

[3] = NCI Yeast Anticancer Drug Screen. Data for the sgs1 mgt1 strain (AID 161);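 also: 0% = growth of cultures given vehicle only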; conditions: S. cerevisiae sgs1 mgt1 strain, active compounds read high
In short: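 Growth of a repair-deficient yeast mutant was monitored after compound treatment and expressed as inhibition relative to vehicle-treated cultures.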

[4] = NCI Yeast Anticancer Drug Screen. Data for the cln2 rad14 strain (AID 165);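 also: 0% = growth equal to vehicle treated cultures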; conditions: S. cerevisiae cln2 rad14 strain, active compounds read high
In short: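 Growth inhibition, relative to vehicle-treated controls, is the read-out. The test organism is a yeast strain with defined genetic alterations, cln2 rad14.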

[5] = NCI Yeast Anticancer Drug Screen. Data for the bub3 strain (AID 167); conditions: S. cerevisiae bub3 mutant strain, active compounds read high
In short: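 Steps: expose the mutant yeast strain to compound; grow alongside vehicle-treated cultures; measure growth; express inhibition against the vehicle cultures.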

[6] = NCI Yeast Anticancer Drug Screen. Data for the mlh1 rad18 strain (AID 175); conditions: S. cerevisiae mlh1 rad18 strain growth inhibition, active compounds read high
In short: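 Cells of a genetically altered yeast strain, deficient in DNA damage repair, were treated with compound. Their growth was then compared with that of vehicle-treated cultures to give inhibition.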

[7] = at 5.0 µM (retest, dose inferred, filed as 0.5)
[8] = at 50.0 µM (retest, dose inferred, filed as 5.0)

Compound	growth inhibition [1, 7]	growth inhibition [1, 8]	growth inhibition ([1]; at 50.0 µM)	growth inhibition [2, 7]	growth inhibition [2, 8]	growth inhibition ([2]; at 50.0 µM)	growth inhibition [3, 7]	growth inhibition [3, 8]	growth inhibition ([3]; at 50.0 µM)	growth inhibition [4, 7]	growth inhibition [4, 8]	growth inhibition ([4]; at 50.0 µM)	growth inhibition [5, 7]	growth inhibition [5, 8]	growth inhibition ([5]; at 50.0 µM)	growth inhibition [6, 7]	growth inhibition [6, 8]	growth inhibition ([6]; at 50.0 µM)
O=C(Nc1ccccc1C(=O)O)c1ccccc1	-7%	50%	44%	2%	-6%	23.5%	-5%	-22%	79.7% (active)	-2%	-14%	-11.6%	-14%	30%	36%	-7%	23%	78.2% (active)
COc1ccc(C(=O)C2OC2c2ccccc2)cc1 (stereo not given)	-2%	23%	42.4%	-6%	9%	15.4%	-1%	20%	30%	-32%	3%	20.1%	3%	18%	58.5%	7%	59%	34.7%
CC(=O)Nc1ccc2c(ccc3cccc[n+]32)c1	-2%	0%	96.7% (active)	-10%	-6%	97.2% (active)	1%	10%	95.8% (active)	-2%	-6%	95.2% (active)	-7%	-13%	96.5% (active)	-1%	-3%	96.3% (active)
Cn1cnc([N+](=O)[O-])c1Sc1nc2ccccc2s1	57%	96% (active)	91.3% (active)	38%	98% (active)	92.3% (active)	51%	97% (active)	92.1% (active)	35%	74% (active)	90.7% (active)	45%	97% (active)	91.4% (active)	64%	98% (active)	90% (active)
CCCC(=O)OCC1CC2C=CC1C2 (stereo not given)	0%	-3%	-6.25%	0%	2%	-7.65%	0%	-1%	-18.3%	-7%	3%	79.2% (active)	-3%	2%	15%	-1%	-5%	-3.9%
c1ccc2c(CCc3ccncc3)cccc2c1	4%	74% (active)	95.4% (active)	2%	60%	95.5% (active)	1%	60%	96% (active)	3%	53%	88.5% (active)	10%	81% (active)	94.1% (active)	0%	71% (active)	92.5% (active)
COc1cc(/C=C2\CC(C)C/C(=C\c3ccc(O)c(OC)c3)C2=O)ccc1O (stereo not given)	84% (active)	83% (active)	74.5% (active)	91% (active)	89% (active)	83.6% (active)	92% (active)	90% (active)	77.7% (active)	70% (active)	89% (active)	81.6% (active)	91% (active)	89% (active)	80.8% (active)	84% (active)	90% (active)	66.5%
COc1ccc(S(=O)(=O)O)cc1-n1nc(C(=O)Nc2ccccc2)n[n+]1-c1cc(S(=O)(=O)[O-])ccc1OC	2%	9%	19.1%	1%	3%	39.8%	10%	4%	22%	0%	2%	0.4%	-3%	2%	-10.6%	1%	-61%	63.9%
NNC(=O)N/N=C(\CC1(O)C(=O)Nc2c(Cl)ccc(Cl)c21)c1ccc(F)cc1 (stereo not given)	79% (active)	91% (active)	56.4%	50%	80% (active)	39.5%	72% (active)	85% (active)	37.4%	64%	74% (active)	2.75%	70% (active)	80% (active)	21.9%	57%	73% (active)	50.3%
Nc1ncnc2c1c(-c1ccccc1)cn2-c1ccc(I)cc1	54%	-2%	33.4%	23%	0%	75.2% (active)	65%	-3%	41.1%	24%	-2%	94.2% (active)	32%	0%	97.3% (active)	26%	-2%	47.9%
